# Data from PubChem BioAssay (NCI).
# The panel holds about 83,000 compounds, 20% with a hit somewhere; the sample as a whole holds those more often.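 Treatment: one concentration, 48 hours, 96-well format. Scoring: percent growth, with anything below 10 considered active.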 The source made the active and inactive calls.
# Test system: MDA-MB-468 breast
# Assay: NCI-60 one-dose screen, 48 h (100 = growth as untreated, 0 = no growth, -100 = all killed)
# Conditions: 10 µM unless noted
row,Compound,growth
1,CCOC(=O)C1=C(C)N2C(=NC3=C(CCCC/C3=C\c3ccccc3)C2c2ccccc2)S1 (stereo not given),103% (inactive)
2,CCc1c2c(nc3ccc(OCc4ccc(B5OC(C)(C)C(C)(C)O5)cc4)cc13)-c1cc3c(c(=O)n1C2)COC(=O)[C@]3(O)CC,-42% (active)
3,CC1(C)[C@@H](O)CC[C@]2(C)[C@H]3CC[C@@H]4[C@H]5[C@H](C(=O)/C=C/c6ccc(C(F)(F)F)cc6)CC[C@]5(CO)CC[C@@]4(C)[C@]3(C)CC[C@@H]12,61.9% (inactive)
4,CCOC(=O)/C(F)=C/C1CC1C1CCCCC1 (stereo not given),96.9% (inactive)
5,Cn1cc(CC2CC(=O)N(c3ccccc3)C2=O)sc1=NC(=O)c1ccccc1 (stereo not given),99.8% (inactive)
6,CCCCCCC1(/C=N/NC(N)=O)NC(=O)NC1=O (stereo not given),92.1% (inactive)
7,CC(=[N-])N1CCC[C@@H](Nc2c3ccccc3nc3ccccc23)C1.[Cl][Pt].[NH-]CCC[NH-],-10.4% (active)
8,c1ccc(Cn2cc3c(c2-c2ccccc2)CCc2cnoc2-3)cc1,66.5% (inactive)
9,O=S(=O)(NC1CC2CCC1C2)c1ccc2c(c1)C(=NO)c1cc(S(=O)(=O)NC3CC4CCC3C4)ccc1-2 (stereo not given),-61.9% (active)
10,CC1(C)OC(=O)C(=Cc2cccc(Br)c2)C(=O)O1,111% (inactive)
11,COc1ccc(COC=O)cc1,114% (inactive)
12,O=C(CCc1nnc2sc(Cc3ccccc3Cl)nn12)c1nc2ncccc2[nH]1,95.9% (inactive)
13,Cc1ccc(S(=O)(=O)NC(CCC(=O)Nc2ccccc2)C(=O)Nc2ccccc2)cc1 (stereo not given),-20.6% (active)
14,CC(=O)c1c(Nc2cccc(F)c2)[nH]c2c(Cl)cc(Cl)c(Cl)c2c1=O,-10.2% (active)
15,CC(COC(=O)c1ccccc1)N1CC2CCC(C1)O2 (stereo not given),103% (inactive)
16,CC(C)Sc1nc(NNC(N)=S)c(C#N)c(-c2ccc(F)cc2)n1,98.4% (inactive)
17,O=C(CCl)N1c2ccccc2Sc2c1ccc1ccccc21,26.4% (inactive)
18,CN1CCc2nc3sc(C(N)=O)c(N)c3c(-c3cccs3)c2C1,14.2% (inactive)
19,N#CCNc1ccccc1N,108% (inactive)
20,N#CC1C(=N)Cc2ccccc2-c2ccccc21 (stereo not given),9.26% (active)

row,Compound,growth
1,Cc1ccc2c(C3C(C#N)=C(N)Oc4cc5ccccc5cc43)cc(=O)oc2c1 (stereo not given),30.3% (inactive)
2,O=C(Nc1cc(Cl)cc(Cl)c1)Nc1ccc2oc(=O)ccc2c1,15.7% (inactive)
3,Cc1ccc(-c2nnc3sc(C4=Cc5ccccc5OC=C4)nn23)cc1,109% (inactive)
4,CC(=O)Nc1nonc1-c1nc2ccccc2n1Cc1ccc(C(C)(C)C)cc1,86.8% (inactive)
5,CC(C)(C)c1ccc(S(=O)(=O)N[C@H]2CC[C@H]3[C@@H]4CCc5cc(OS(=O)(=O)O)ccc5[C@H]4CC[C@]23C)cc1,58.6% (inactive)
6,COC(=O)CCC1=C(CC(=O)OC)C(C)=N/C1=C\c1[nH]c(-c2ccc[nH]2)cc1OC,61.9% (inactive)
7,COC[C@]12CCC(C)(C)C[C@H]1C1=CC[C@@H]3[C@@]4(C)CCCNC(C)(C)[C@@H]4CC[C@@]3(C)[C@]1(C)CC2,-82.1% (active)
8,O=c1c2cc(F)ccc2oc2c(NCCNCCO)nc3ccccc3c12,-14.5% (active)
9,Oc1c(Cl)cc(Oc2cc(Cl)c(O)c(CN3CCOCC3)c2)cc1CN1CCOCC1,84% (inactive)
10,COc1ccc(NC(=O)CCn2cnc3c(cc(-c4ccccc4)n3-c3ccccc3)c2=O)cc1,79.5% (inactive)
11,N=C(N)c1ccc(-c2ccc(-c3cccs3)s2)s1,-90.3% (active)
12,c1ccc2c(c1)Oc1ccccc1C2C1c2ccccc2Oc2ccccc21,107% (inactive)
13,C[C@H](C(=O)N(CCc1ccc(Cl)c(Cl)c1)Cc1cncs1)[C@@H]1CC[C@H](C[C@H](C)n2cc(CN3CCC(c4ccc(Cl)cc4)CC3)nn2)O1,90.3% (inactive)
14,CCC(CCC(C)C1CCC2C3CC=C4CC(O)CCC4(C)C3CCC12C)C(C)C (stereo not given) (tested in a mixture with another compound),114% (inactive)
15,CC(C)(C)[Si](C)(C)OCC1OC(n2cnc3c(N)ncnc32)CC1OS(C)(=O)=O (stereo not given),99.7% (inactive)
16,CCOc1ccccc1C(=O)/C=C/c1cc2ccccc2[nH]c1=O,-20.2% (active)
17,CC(=O)c1ccc(NC(=O)Nc2ccc(S(=O)(=O)Nc3ccc(Cl)nn3)cc2)cc1,107% (inactive)
18,COc1cc2nc(Nc3cccc(C(=O)O)c3)nc(N)c2cc1OC,108% (inactive)
19,Fc1cccc(-c2[nH]nc3nc(Nc4cccnc4)sc23)c1,11.9% (inactive)
20,Cn1c2c(cc(S(=O)(=O)c3ccccc3)c1=O)CCc1c-2cnn1-c1ccccc1Cl,91.9% (inactive)
